Source: PubChem BioAssay (Broad Institute)
Tgondii IFNg: T. gondii growth inhibition with IFN-gamma, primary screen, cell-based. Toxoplasma gondii growth in IFN-gamma-treated host cells; stronger effect = lower value. activity change, negative = inhibition, % (no concentration beside the values). 69,000 tested, 3.8% active. AID 1259416, 2018; in the data active means activity change below about -70%, passing the limit was not always enough;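 further: host cells are HeLa cells infected with Toxoplasma gondii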
Numbers without * were called inactive. The entries come from a sample that favours hits as a whole.

SMILES | Tgondii IFNg
Oc1ccc(COCc2ccccc2)c2cccnc12 | -95.9*
CC(C)Nc1ccc2nc(C3CCN(CC(=O)O)CC3)nn2c1 | 1.1
N#Cc1cccc(C(=O)N2C3COCC2CC(OCC2CC2)C3)c1 (centres undefined) | -33.0
CCCCN(Cc1nc2ccccc2[nH]1)Cc1ccco1 | 6.7
CCN1CC[C@@]2(C(=O)Nc3ccccc3)CCN(S(=O)(=O)c3cccc(F)c3)CC[C@H]12 | -3.4
CS(=O)(=O)N1CCCn2nnc(COCC3CC3)c2C1 | 1.0
COC(=O)c1cc(OC)c(OC)cc1NC(=O)Nc1ccc(OC)cc1OC | 8.5
FC(F)(F)C(Sc1ccccc1)=C(Sc1ccccc1)Sc1ccccc1 | -79.6*
O=C(c1nc(-c2cccc(F)c2)n2c1CCCCC2)N1CCN(c2ccccc2)CC1 | -11.9
CCCCS(=O)(=O)N1CCC2(CC1)COCCN(Cc1ccncc1)C2 | -4.6
COC(=O)c1cc(C)nc2c1c(=O)n(Cc1nc(-c3ccc(C)cc3)oc1C)c(=O)n2C | 5.9
CCCCCOC(=O)Nc1ccc(S(=O)(=O)Nc2ccc(Br)cc2)cc1 | -86.8*
O=C(NCC1CC1)[C@H]1CC[C@H]2[C@H](CCN2Cc2ccc(F)cc2)O1 | 89.1
CCN(CC)C(=O)c1nc(-c2ccc(C)cc2)n2c1CCCCC2 | -32.5
CC(C)c1cc(C2CCN(C(=O)c3ccc4c(c3)CCO4)CC2)[nH]n1 | 2.0
Cc1ccc(NC(=O)c2ccc(CN3CCN(C)CC3)cc2)cc1Nc1nc(-c2cccnc2)cs1 | 4.1
Cc1nn(CC(=O)NCCN(C)C)c(=O)c2nc(-c3ccccc3)sc12 | 10.6
C/C=C/c1ccc(C2[C@@H]3CN(C(=O)Nc4ccccc4F)C[C@H]2N3)cc1 (some centres undefined) | -33.4
CSc1ccc(C2NC(=NCc3ccco3)Nc3nc(C)cc(=O)n32)cc1 (centres undefined) | -41.9
COC(=O)[C@@H](c1ccc(O)cc1)N1Cc2ncccc2C1=O | -3.1
CCOc1cccc(C2c3[nH]c4ccccc4c3CCN2C(=O)c2ccncc2)c1 (centres undefined) | -84.2*
Cc1ccc(S(=O)(=O)NCCC(c2ccccc2)c2ccco2)cc1 (centres undefined) | 1.2
Cc1ccc(C)c(C(=O)Nc2ccc(-c3nc(Cn4nc(C)cc4C)c(C)o3)cc2)c1 | -75.1*
CCOc1ccc(CC(=O)N[C@@H](CC)Cn2nc3c(cc2=O)CCCCC3)cc1OCC | -17.1
O=S(=O)(CCNc1nccc(CCC(F)(F)F)n1)N1CCCC1 | -3.3
SMILES | Tgondii IFNg
CO[C@H]1CN(C)C(=O)c2cc(NC(=O)Nc3c(C)noc3C)ccc2OC[C@H](C)NC[C@H]1C | -1.3
O=C(NCc1ccccc1)c1c(O)c2cccnc2[nH]c1=O | 7.7
Fc1ccc(CN2CCCC3(COCCN(c4ncccn4)C3)C2)cc1 (centres undefined) | 4.1
Cc1cnn(CC(=O)Nc2cccc(CCc3ccncc3)c2)c1 | 13.3
O=C(COc1ccc(Cl)cc1)NCc1ccccc1 | 96.8
CC1CN(c2ccccc2O)CC(C)O1 (centres undefined) | -17.0
COCCCN1C(=O)CC(CC(=O)N2CCCCC2c2nccn2C)(c2ccccc2Cl)C1=O (centres undefined) | -0.1
CCN1c2cc(C)ccc2-n2cccc2C12CCN(S(=O)(=O)c1ccc3c(c1)oc(=O)n3C)CC2 | 61.0
Cc1c(Cl)cccc1NC(=O)CN1CCC2(CC1)N=C(c1cccc(F)c1)C(=O)N2 | 20.0
Cc1ccc(C)c(Cn2c(=O)c3c(nc4n(Cc5ccco5)c(C)c(C)n34)n(C)c2=O)c1 | -30.7
CC(=O)Nc1c(O)nc(SCC(=O)N2CCOCC2)[nH]c1=O | 24.4
CCCNC(=O)N(C)C[C@@H]1Oc2cc(C#C[C@H](C)O)ccc2S(=O)(=O)N([C@H](C)CO)C[C@H]1C | -69.9
CN1C[C@H]2CN(C(=O)Cc3cccc(F)c3)CCC[C@]2(C(=O)O)C1 | -52.4
Cc1nc2ncccn2c1C(=O)N1CCCC2(C1)C(=O)Nc1ccccc12 (centres undefined) | -82.0*
COC(=O)c1sccc1S(=O)(=O)Nc1ccc(C)cc1 | 11.2
COCCn1ccnc1C1CC(=O)Nc2cc(O)c(C)cc21 (centres undefined) | -1.4
CCOc1ncccc1-c1cc(CC)nc(N(C)C)n1 | 6.0
COc1cccc(-c2nc3c(s2)CN(C(=O)Nc2ccc(Cl)cc2)CC3)c1 | -91.6*
Cn1cnc2cc(C(=O)N3C[C@H]4C[C@H](O)[C@@H](O)C[C@H]4C3)cnc21 | 15.8
S=C(Nc1ccc(Cl)cc1Cl)NC(Cn1ccnc1)c1ccccc1 (centres undefined) | -35.4
CCc1ccc(S(=O)(=O)N2CCCn3cnc(CN4CCCC4=O)c3C2)cc1 | -20.7
O=C(c1sc2cc(Cl)ccc2c1Cl)N1c2ccccc2Sc2ccccc21 | -80.3*
COc1cc2ncnc(Nc3cccc(Br)c3)c2cc1OC | -79.0*
O=C(Nc1ccc2c(c1)CN(Cc1ccccc1)C2)c1cnc(N2CCOCC2)nc1 | -95.5*
Cc1cc2cc(NC(=O)c3ccc(-n4cnnc4)cc3)cc(Cl)c2o1 | -9.0
SMILES | Tgondii IFNg
Cc1ccc(CCNC(=O)c2cc3cc(S(=O)(=O)N(C)C)ccc3n2Cc2ccncc2)cc1 | 37.9
CSc1cccc(Nc2nc(-c3ccc(Cl)cc3)nc3ccccc23)c1 | -54.2
Cc1cnc(N2C[C@@H](NC(=O)c3cscn3)[C@@H]3COC[C@@H]32)nc1 | -4.1
C=CCOCC1CN(Cc2ccncc2)Cc2nnn(CC3CC3)c21 (centres undefined) | -3.6
CC(=O)Nc1ccc(-c2nc(Cn3cc(C)cn3)c(C)o2)cc1 | 64.3
CCn1nc(C)c(NC(=O)CN2CC[C@@H](F)C2)c1C | 3.7
CCOc1ccc(NC(=O)C(=O)NCCc2sc(-c3ccc(F)cc3)nc2C)cc1 | -3.7
CC(C)N1CCO[C@H]2CN(S(=O)(=O)c3cccs3)CC[C@@H]2C1 | -8.7
CC(C)Nc1ccnc(C2COCCN2CC2CCOCC2)n1 (centres undefined) | 2.4
Cc1ccc(S(=O)(=O)Nc2ccc3c(c2)C(=O)N([C@@H](C)CO)C[C@H](C)[C@@H](CN(C)S(=O)(=O)c2cccs2)OCCCC[C@H](C)O3)cc1 | -99.2*
Cc1c(NCc2cccnc2)cccc1C(=O)N1C[C@@H](C)O[C@@H](C)C1 | -83.2*
O=c1[nH]c2cc(Cl)c(Cl)cc2[nH]c1=O | -72.1*
CN(C)CCC=C1c2ccccc2C=Cc2ccccc21 | -26.5
CC[C@H]1CN2CCc3cc(OC)c(OC)cc3C2C[C@@H]1CC1NCCc2cc(OC)c(OC)cc21 (some centres undefined) | -79.1*
COc1cc(N2CCC(N(C)C)CC2)ccc1Nc1ncc(Cl)c(Nc2ccccc2P(C)(C)=O)n1 | -73.7*
CCOCC1CC2(CCN(Cc3nccs3)CC2)CO1 (centres undefined) | 5.8
CN(CC1CCCCO1)C(=O)c1cn[nH]c1-c1cccc(F)c1 (centres undefined) | 3.5
CCN1C(=O)C2(CCOCC2)c2cc(Nc3ncc(C)cn3)ccc21 | -24.1
CCCCS(=O)(=O)N1Cc2ccnn2CC(c2nc(C)no2)C1 (centres undefined) | 10.1
CNC(=O)c1nc(CN2CCOC(Cc3ccc(F)cc3)C2)no1 (centres undefined) | -10.0
COc1ccc(-c2nc(Cn3cnc4nc5c(cc4c3=O)CCCC5)c(C)o2)c(OC)c1 | 42.8
COc1cc(-c2cccc(NC(C)=O)c2)cc(OC)c1OC | 11.3
Cc1cc(C(=O)Nc2ccc(S(N)(=O)=O)cc2)no1 | -86.7*
CCOC(=O)c1cc(C)nc2c1c(=O)n(Cc1nc(-c3ccc(OC)cc3)oc1C)c(=O)n2C | -23.8
O=C1N(Cc2ccccn2)C(=O)C2(CCN(CC3CC=CCC3)CC2)N1Cc1ccccc1 (centres undefined) | -3.2
CCc1nc(SCC(=O)N2CCCN(C)C3(CCN(C)CC3)C2)n[nH]1 | -0.8
CC(=O)N1CCC(C(=O)NCc2ccccc2)(N(C(=O)c2ccc(Br)cc2)c2ccc(C)cc2)CC1 | 62.7
CCNc1ncc(CN(C)Cc2cccc3ncccc23)cn1 | -30.4
COCCN1CCN(c2ccc3ccc(C(=O)NCc4cccs4)cn23)CC1 | 1.4
